Assay outcomes: PubChem BioAssay, The Scripps Research Institute Molecular Screening Center
Compounds with a hit are over-represented: about 4.1% of the library has one in this group of screens.
DAX1 inh-1 – blocks DAX1 repression of SF-1 activated StAR promoter | HEK293T StAR-luciferase reporter, SF-1/DAX-1 repression relief | inhibition, % at 6.8 µM | actives 1.1% (n = 370,000) | AID 652010;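 active = inhibition above the mean over all tested compounds plus 3 SD, cut at about 3.6% in these data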;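 note: higher inhibition means more luminescence from relief of DAX-1 repression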
ssDAF-12 act – activates DAF-12 receptor from parasite S. stercoralis; HEK293 ssDAF-12/GRIP1 lit1-tk-luc reporter, luminescence; % of 3 µM dafachronic acid response; activation, % at 6.8 µM; actives 1% (n = 370,000);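 active = activation above the mean over all tested compounds plus 3 SD, cut at about 0.9% in these data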
DAX1 inh-2 – NR0B1 (DAX1) inhibition. P51843. HEK293 Gal4-DAX1 luciferase reporter, luminescence. inhibition, % at 6.75 µM. actives 0.99% (n = 340,000). AID 504766;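 active = inhibition above the mean over all tested compounds plus 3 SD, cut at about 4.2% in these data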;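 note: inhibition shows as a rise in luminescence from relieved DAX1 repression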
Target sequence (P51843 207-470 limits assumed): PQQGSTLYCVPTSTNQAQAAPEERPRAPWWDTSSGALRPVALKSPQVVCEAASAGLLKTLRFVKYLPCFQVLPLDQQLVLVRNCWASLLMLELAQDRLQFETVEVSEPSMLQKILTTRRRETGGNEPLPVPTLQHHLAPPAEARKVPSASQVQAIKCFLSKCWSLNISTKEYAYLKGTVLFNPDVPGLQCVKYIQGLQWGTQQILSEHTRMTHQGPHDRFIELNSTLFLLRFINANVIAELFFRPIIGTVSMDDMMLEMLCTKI
hgDAF12 agonist – hgDAF-12 agonism, primary luciferase screen; HEK293 GAL4-hgDAF12 UAS-luciferase reporter, agonist luminescence; normalized to butyrate control; actives 1.8% (n = 370,000); activation, % at 6.8 µM;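 active = activation above a cutoff set at the mean of all screened compounds plus 3 SD, cut at about 10% in these data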
hcDAF12 agonist – activates DAF-12 receptor from parasite H. contortus; HEK293 hcDAF-12 lit1-tk-luc reporter, luminescence; 0% DMSO, 100% Δ7-dafachronic acid; actives 1.4% (n = 370,000); activation, % at 6.8 µM;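 active = activation above the mean of all tested compounds plus 3 SD, cut at about 5.5% in these data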
Large screens that a line does not name were inactive.

CC(NC(=O)C1CCCC1)c1ccccc1 (stereo not given)	none
C/C(=N\NC(=O)c1c(Br)c(C)nn1C)c1ccc(NC(=O)c2ccoc2C)cc1	hgDAF12 agonist 12
O=C(c1ccc(Cl)c(Cl)c1)N1CCN(c2ccnc3cc(Cl)ccc23)CC1	none (no result: DAX1 inh-1, DAX1 inh-2)
Nc1nc(-c2c[nH]c3ccccc23)cs1	ssDAF-12 act 1.8
Cn1c(CNc2ccc(F)cc2)nc2ccccc21	ssDAF-12 act 3.1, hgDAF12 agonist 13, hcDAF12 agonist 6.5
CCOC(=O)CSc1nc2ccccc2c(=O)n1NC(=O)c1ccccc1	DAX1 inh-1 3.9, ssDAF-12 act 1.1, hgDAF12 agonist 11
COC(=O)N(C)C[C@H]1OCc2cn(nn2)CCCC(=O)N([C@H](C)CO)C[C@@H]1C	none (no result: DAX1 inh-2)
CC(C)(C)OC(=O)N1CCN(C(=O)c2[nH]cnc2C(=O)Nc2cccc(Cl)c2)CC1	DAX1 inh-2 5.9
O=C(COc1ccccc1F)NNC(=O)c1ccc2c(=O)n3c(nc2c1)CCC3	none
COc1ccc(-c2nn(-c3ccccc3)cc2C2CC(c3cccs3)=NN2C(=O)CCC(=O)O)cc1 (stereo not given)	none
C#CCOCCOCCOCCNc1nc(N2CCN(C(=O)[C@H](CCCCN)n3cc([C@@H](N)C(C)CC)nn3)CC2)nc(N2CCN(C(=O)[C@H](CCCCN)n3cc([C@@H](N)C(C)CC)nn3)CC2)n1 (stereo not given in full)	none (no result: DAX1 inh-1, DAX1 inh-2)
CCC[C@H]1[C@@H](OC(=O)NCCc2c[nH]c3ccccc23)CC[C@@]23CCCN2C(=O)CCC[C@@H]13	none (no result: DAX1 inh-1, DAX1 inh-2)
Cc1ccc([N+](=O)[O-])cc1NC(=O)C1CCCC1	ssDAF-12 act 5.5
O=C(NC1=NCCS1)c1ccc(Cl)cc1	hcDAF12 agonist 5.7
CCOC(=O)C1=NNC(C(=O)O)C1c1ccccc1 (stereo not given)	hgDAF12 agonist 10, hcDAF12 agonist 6.0
CSc1nnc(-c2ccccc2SC)o1	none
O=C(c1cc(COc2ccc(F)cc2F)on1)N1CCN(C(=O)c2ccco2)CC1	none
COc1cc(NC(=O)CC(C)C)ccc1NC(=O)c1ccco1	DAX1 inh-2 4.4
CCC(=O)N1CCc2cc(Br)c(S(=O)(=O)N3CCC(C(=O)NC(C)(C)C)CC3)cc21	none (no result: DAX1 inh-2)
C=CCN1C(=O)S/C(=C\c2ccc(N3CCOCC3)cc2C)C1=O	DAX1 inh-2 4.2
COc1ccc(C(=O)CNc2ccc3ccccc3c2)cc1	hcDAF12 agonist 5.9 (no result: DAX1 inh-2)
O=C(CCC(=O)CCN1CCCCC1)CCN1CCCCC1	none
Cc1cc(O)cc(=O)n1-c1ccc(Cl)c(C(F)(F)F)c1	none (no result: DAX1 inh-2)
CC1CCN(C(=O)CSc2nnc(Cc3cc(=O)[nH]c(=O)[nH]3)n2-c2ccc(Cl)cc2)CC1	DAX1 inh-2 5.3
CCc1cc2c(nc1CC)CCCN2Cc1ccccc1C(F)(F)F	none (no result: DAX1 inh-2)
CCNC(=S)Nc1c(C)n(C)n(-c2ccccc2)c1=O	none
c1coc(-c2nc3ccccc3nc2-c2ccco2)c1	none
CCc1ccc(C(=O)/C=C/Nc2ccc(S(=O)(=O)Nc3onc(C)c3C)cc2)cc1	hgDAF12 agonist 11
O=C(CNC(=O)N1CC(=O)Nc2ccccc21)Nc1ccccc1F	ssDAF-12 act 1.0
Cc1c(Cl)cccc1N=c1c([N+](=O)[O-])nn(-c2ccccc2)n1O	hcDAF12 agonist 5.6
Cc1c(C(=O)Nc2ccccc2N2CCN(C)CC2)oc2ccc(F)cc12	ssDAF-12 act 1.0
CC(C)(C)c1ccc(-c2cc(NC(=O)Cc3c[nH]c4ccccc34)ccc2Nc2cccnc2)cc1	ssDAF-12 act 1.7 (no result: DAX1 inh-2)
C#CCOC(=O)C[N+](C)(C)CC#Cc1ccccc1	DAX1 inh-2 8.6
CC(C)C(OC(=O)c1cc2c(s1)CCCCC2)C(=O)NC(N)=O (stereo not given)	hcDAF12 agonist 5.8
Nc1[nH]c(C(=O)c2ccc(Br)cc2)c(-c2ccc(Br)cc2)c1C(=O)NCc1cccc2ccccc12	none (no result: DAX1 inh-2)
CCOC(=O)C1(CC2CC2)CCN(C(=O)c2ocnc2C)CC1	DAX1 inh-2 4.3
COc1cc(OC)c(C(=O)NCC(c2cccs2)N(C)C)cc1OC (stereo not given)	none (no result: DAX1 inh-1, ssDAF-12 act, hgDAF12 agonist, hcDAF12 agonist)
O=C(OCc1cn(Cc2ccc(C(F)(F)F)cc2)nn1)N1CCOCC1	none (no result: DAX1 inh-2)
COC(=O)[C@]12C[C@H](CC(=O)NCCCCc3ccccc3)C(=O)N(CCC3=CCCCC3)C1=C[C@H](C1CCCC1)O[C@@H]2C	none (no result: DAX1 inh-2)
COc1ccc(NC(=S)N2CCN(c3ccccc3)CC2)c(OC)c1	none
CNC(=S)N(CCc1ccc(OC)c(OC)c1)C1CC(=O)N(c2ccccc2)C1=O (stereo not given)	DAX1 inh-2 5.0 (no result: DAX1 inh-1, ssDAF-12 act, hgDAF12 agonist, hcDAF12 agonist)
Cc1cccc(Nc2ncnc3c2cnn3C)c1	none
CCNC(=O)NC(=O)COC(=O)c1ccccc1SCC(=O)NC(=O)NCC	DAX1 inh-1 3.9, ssDAF-12 act 2.3, hgDAF12 agonist 12.3, hcDAF12 agonist 7.9
CN(C)S(=O)(=O)c1cccc(C(=O)N/N=C\c2ccc(-c3ccccn3)cc2)c1	none (no result: DAX1 inh-2)
NC(=O)c1ncn([C@@H]2O[C@H](C(=O)Nc3ccc(Oc4ccccc4)nc3)[C@@H](O)[C@H]2O)n1	none (no result: DAX1 inh-2)
COc1cccc(CC2(CO)CCCN(Cc3cn(C)c4ccccc34)C2)c1 (stereo not given)	none
Cn1c(-c2ccccc2Br)n[nH]c1=S	hcDAF12 agonist 5.6
O=C(CNc1ccccc1)N/N=C/c1ccc([N+](=O)[O-])cc1	ssDAF-12 act 1.6
COc1ccc(C(=O)Oc2ccc(/C=N/Nc3ccc(Cl)c(C(=O)O)c3)cc2OC)cc1	none
O=C(O)c1ccc(-c2ccccc2)[nH]c1=O	DAX1 inh-2 5.4
CC(=Nc1ccccc1O)c1sc2ccccc2c1O	hgDAF12 agonist 13
O=C(/C=C/c1ccccc1)NCC1(c2ccccc2)CCOCC1	DAX1 inh-2 5.0
O=C(NCc1csc2ccc(Cl)cc12)Nc1ccccc1	none
O=C(NC(c1ccc(F)cc1)c1ccc2ccccc2n1)C1CCN(Cc2cccc(C(F)(F)F)c2)CC1 (stereo not given)	DAX1 inh-1 3.7 (no result: DAX1 inh-2)
COc1ccc(C(=O)NC(C)C2CC3CCC2C3)cc1 (stereo not given)	none
NC1=NC(=O)C(=Cc2ccccc2)S1	none
COc1ccc(C(=O)CSC#N)cc1OC	hgDAF12 agonist 13
CN(C)[C@@H]1CCN(c2cccc3c2S(=O)(=O)N2CC[C@H](C2)O3)C1	none (no result: DAX1 inh-2)
O=C(Oc1ccc2ccccc2c1Cl)N1CCCCCC1	DAX1 inh-1 4.1
Cn1ncc2c(Nc3ccc4ccccc4c3)ncnc21	hgDAF12 agonist 12
COc1ccc(C)cc1-n1nnnc1SC/C(O)=C(\C#N)c1nc2ccccc2[nH]1	none
COc1cccc(-c2nnc(SCC(=O)N3CC(C)CC(C)C3)o2)c1 (stereo not given)	DAX1 inh-2 6.7
COCC(=O)N1CCC(C(=O)NCC2COc3ccccc3O2)CC1 (stereo not given)	none (no result: DAX1 inh-2)
C=CCn1c(C)cc(C(=O)CSc2nc(N)cc(N)n2)c1C	DAX1 inh-2 4.6
COc1ccc2nc(NC(=O)CSc3nnc(C)n3N)sc2c1	DAX1 inh-1 3.8
CC(CN1CCCCC1)OC(=O)c1ccc2c(c1)OCCO2 (stereo not given)	none
O=C(Nc1ccc(Cl)cc1Cl)c1cc2ccccc2o1	ssDAF-12 act 2.2
Oc1ccc2ccccc2c1C=NNc1ccccn1	ssDAF-12 act 2.0, hcDAF12 agonist 6.0
CCOC(=O)C(c1ccccc1)C(Nc1ccc(Cl)c(Cl)c1)c1ccccn1 (stereo not given)	ssDAF-12 act 1.0 (no result: DAX1 inh-2)
COC(=O)c1ccc(-c2cc3onc(-c4ccccc4)c3c(=O)n2C)cc1	none
